The text below walks through data of PubChem BioAssay.

Active and inactive are the calls of the source.

Assay [1] deals with Albumin (Bos taurus) (UniProt P02769). The assay is described as follows: compounds binding labelled BSA control protein – biochemical, small-molecule microarray, Alexa647 label, 635/667 nm fluorescence, artefact control for SMM control protein annotation, profiling panel (AID 1118).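 Further: score merges 667 nm emission intensity and signal-to-noise per printed compound spot.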 The note with it: BSA-A647 binding, fluorescence 635 nm, higher = more signal.
Albumin (Bos taurus), sequence (P02769 whole entry, looked up): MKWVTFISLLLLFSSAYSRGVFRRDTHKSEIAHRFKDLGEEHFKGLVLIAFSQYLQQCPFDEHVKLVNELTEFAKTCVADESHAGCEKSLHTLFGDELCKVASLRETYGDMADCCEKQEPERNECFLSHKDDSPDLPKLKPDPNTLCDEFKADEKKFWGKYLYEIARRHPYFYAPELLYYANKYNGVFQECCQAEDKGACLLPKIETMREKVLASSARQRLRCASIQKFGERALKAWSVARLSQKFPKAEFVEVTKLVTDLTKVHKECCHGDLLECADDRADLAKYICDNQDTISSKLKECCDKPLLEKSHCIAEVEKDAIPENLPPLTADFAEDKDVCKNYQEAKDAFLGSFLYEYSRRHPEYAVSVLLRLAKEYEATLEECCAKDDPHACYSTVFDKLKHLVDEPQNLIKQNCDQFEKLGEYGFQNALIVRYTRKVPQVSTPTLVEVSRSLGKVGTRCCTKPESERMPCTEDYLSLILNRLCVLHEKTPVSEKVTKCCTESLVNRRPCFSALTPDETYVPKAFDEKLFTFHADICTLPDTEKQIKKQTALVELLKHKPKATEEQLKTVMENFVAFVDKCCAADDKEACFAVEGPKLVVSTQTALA
The nature of assay [2]: probe aXIP binding to arrayed compounds – biochemical, NeuroSMM set, 635/667 nm fluorescence, primary screen (AID 1119).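 Further: probe is the protein aXip251-270 applied at 1 µg/mL to compound-printed slides; binding of probe to printed compounds measured as 667 nm fluorescence plus signal to noise.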 To be noted: small-molecule microarray, higher = more signal, called active from +8 up or from −8 down.
Assay [3] can be described thus: probe aNOTCH3 binding on compound microarray – biochemical, small-molecule microarray, 635/667 nm fluorescence, primary screen (AID 1120).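 Further: probe is a biotin-tagged antibody raised against NOTCH3 rather than NOTCH3 protein; score merges spot fluorescence near 667 nm with spot signal to noise.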 To be noted: higher = more signal.
A short description of assay [4]: probe aNOTCH2 binding on compound microarray – biochemical, small-molecule microarray, 635/667 nm fluorescence, primary screen (AID 1121).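 Further: score merges feature fluorescence read at 667 nm with its signal to noise.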 The note with it: higher = more signal.
Assay [5] has as its target Carbonic anhydrase 2 (Homo sapiens) (UniProt P00918). The assay is described as follows: compounds binding carbonic anhydrase 2 – biochemical, small-molecule microarray, Alexa647-labelled CAII, profiling panel (AID 1122). To be noted: CAII-A647 binding fluorescence, higher = more signal.
Assay [6] can be described thus: COS7 lysate on small-molecule microarray, probe aHis, 635 nm (AID 1123).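 Further: z-score combines 667nm fluorescence intensity with signal-to-noise per printed compound spot.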 To be noted: COS7 cell lysate, fluorescence, higher = more signal.
Assay [7] can be described thus: probe aLAP1 signal on lysate-treated microarray – cell lysate, small-molecule microarray, COS7 lysate, primary screen (AID 1124).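 Further: lysate comes from COS7 cells expressing LAP1 and is applied at 0.3 µg/mL; score merges spot fluorescence near 667 nm with signal-to-noise over triplicate slides.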 To be noted: probe aLAP1, fluorescence, higher = more signal.
Assay [8] has as its system Sam68 (KHDRBS1). The assay is described as follows: compounds binding KHDRBS1 protein – biochemical, small-molecule microarray, 635 nm fluorescence, primary screen (AID 1125).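 Further: score merges 667 nm channel intensity with signal to noise over triplicate slides.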 The note with it: higher = more signal.
Assay [9] relates to Chordin-like protein 2 (CHRDL2). The assay is described as follows: compounds binding chordin-like 2 – biochemical, small-molecule microarray, 635 nm fluorescence, primary screen (AID 1126).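 Further: printed compound slides probed with Chrdl2 protein at 4 µg/mL for 1 h at 4 C; score merges 667 nm emission intensity with signal to noise over three replicate slides.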 The note with it: fluorescence 635 nm, higher = more signal.
In assay [10] the target is Concanavalin-A (Canavalia ensiformis) (UniProt P02866). Put plainly: compounds binding concanavalin A lectin – biochemical, small-molecule microarray, Alexa647 label, 635 nm, artefact control for SMM control protein annotation, primary screen (AID 1127).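 Further: z combines 667 nm emission intensity with signal-to-noise across three replicate slides.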 To be noted: ConA-A647 binding fluorescence, higher = more signal.
Concanavalin-A (Canavalia ensiformis), sequence (P02866 whole entry, looked up): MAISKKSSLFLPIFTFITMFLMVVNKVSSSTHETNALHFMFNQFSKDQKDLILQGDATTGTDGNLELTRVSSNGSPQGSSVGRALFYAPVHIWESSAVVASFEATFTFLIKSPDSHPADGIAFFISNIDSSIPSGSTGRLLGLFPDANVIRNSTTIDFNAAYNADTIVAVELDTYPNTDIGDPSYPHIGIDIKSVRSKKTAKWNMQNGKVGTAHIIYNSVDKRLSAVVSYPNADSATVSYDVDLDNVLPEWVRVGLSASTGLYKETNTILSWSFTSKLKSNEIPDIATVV
Assay [11] can be described thus: compounds binding Alexa647 anti-His antibody – biochemical, small-molecule microarray, 635 nm fluorescence, artefact control for SMM control protein annotation, primary screen (AID 1128).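 Further: score merges feature fluorescence with signal-to-noise for each printed compound spot.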 To be noted: higher = more signal.
The test system of assay [12] is Human papillomavirus type 1a E7 protein (residues 1-88). The assay is described as follows: HPV1a E7 small-molecule binders, primary screen, biochemical, small-molecule microarray, residues 1-88, 635 nm (AID 1129). To be noted: small-molecule microarray binding, fluorescence 635 nm; higher = more signal.
Assay [13] concerns the target Focal adhesion kinase 1 (Homo sapiens) (UniProt Q05397). The assay is described as follows: PTK2 protein binding on printed compound slides – biochemical, small-molecule microarray, 635/667 nm fluorescence, BSA, DTT, primary screen (AID 1130).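 Further: composite of spot emission at 667 nm and signal to noise over triplicate slides.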 The note with it: 635 nm fluorescence, higher = more signal.
Assay [14] concerns Fibrinogen (Alexa647-labelled). The assay is described as follows: Alexa647-fibrinogen binding to printed small molecules – biochemical, small-molecule microarray, 635/667 nm fluorescence, artefact control for SMM control-protein annotation, profiling panel (AID 1131).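 Further: z-score merges 667 nm fluorescence with per-spot signal-to-noise over triplicate slides.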 To be noted: fibrinogen-A647 binding fluorescence, higher = more signal.
Assay [15] concerns the target Follistatin (Homo sapiens) (UniProt P19883). The assay is described as follows: FST protein binding to printed compounds – biochemical, small-molecule microarray, 635/667 nm fluorescence, primary screen (AID 1132). The note with it: 635 nm fluorescence, higher = more signal.
For assay [16], the target named is Fibroblast growth factor 2 (Homo sapiens) (UniProt P09038). Put plainly: basic fibroblast growth factor binding to printed compounds – biochemical, small-molecule microarray, 635/667 nm fluorescence, primary screen (AID 1133). The note with it: FGF2, fluorescence 635/667, higher = more signal.
Fibroblast growth factor 2 (Homo sapiens), sequence (P09038 whole entry, looked up): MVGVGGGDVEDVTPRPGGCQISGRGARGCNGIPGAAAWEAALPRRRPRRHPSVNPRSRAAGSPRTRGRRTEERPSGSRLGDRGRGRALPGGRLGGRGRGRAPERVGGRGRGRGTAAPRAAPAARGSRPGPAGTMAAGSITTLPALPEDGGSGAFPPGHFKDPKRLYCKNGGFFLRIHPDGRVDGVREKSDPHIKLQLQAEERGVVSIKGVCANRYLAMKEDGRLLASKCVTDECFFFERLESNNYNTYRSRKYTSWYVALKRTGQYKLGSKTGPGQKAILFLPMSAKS
Assay [17] is described as follows: JC-1 mitochondrial potential readout, lung cancer cells – cell-based, A549, JC-1 fluorescence, basal, 24 h, 100 nL, profiling panel (AID 1138).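 Further: A549 lung adenocarcinoma cells under basal conditions with no added stimulus; test concentration not given here.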 The note with it: higher = more signal.
The subject of assay [18] is Lefty1. Put plainly: Lefty1 protein binding to printed compounds – biochemical, small-molecule microarray, 635/667 nm fluorescence, primary screen (AID 1139). The note with it: fluorescence 635/667, higher = more signal.
Assay [19] deals with wheat germ agglutinin (Triticum aestivum), Alexa647-labelled. The assay is described as follows: Alexa647-WGA lectin binding to printed small molecules – biochemical, small-molecule microarray, 635/667 nm fluorescence, artefact control for SMM control-protein annotation, profiling panel (AID 1140).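 Further: score merges 667 nm feature emission with signal to noise over triplicate slides.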 To be noted: WGA-A647 binding, 635 nm fluorescence, higher = more signal.
Assay [20] has as its target Luciferin 4-monooxygenase (Photinus pyralis) (UniProt P08659). The assay is described as follows: inhibition of purified Photinus pyralis luciferase – biochemical, luminescence, purified enzyme, 2006 set, primary screen (AID 1141).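 Further: cell-free assay with purified firefly luciferase at 100 ng per well in PBS; test concentration not given here.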 The note with it: purified firefly luciferase, SteadyGlo luminescence, 30 min; higher = more signal, called active from +8 up or from −8 down.

Luciferin 4-monooxygenase (Photinus pyralis), sequence (P08659 whole entry, looked up): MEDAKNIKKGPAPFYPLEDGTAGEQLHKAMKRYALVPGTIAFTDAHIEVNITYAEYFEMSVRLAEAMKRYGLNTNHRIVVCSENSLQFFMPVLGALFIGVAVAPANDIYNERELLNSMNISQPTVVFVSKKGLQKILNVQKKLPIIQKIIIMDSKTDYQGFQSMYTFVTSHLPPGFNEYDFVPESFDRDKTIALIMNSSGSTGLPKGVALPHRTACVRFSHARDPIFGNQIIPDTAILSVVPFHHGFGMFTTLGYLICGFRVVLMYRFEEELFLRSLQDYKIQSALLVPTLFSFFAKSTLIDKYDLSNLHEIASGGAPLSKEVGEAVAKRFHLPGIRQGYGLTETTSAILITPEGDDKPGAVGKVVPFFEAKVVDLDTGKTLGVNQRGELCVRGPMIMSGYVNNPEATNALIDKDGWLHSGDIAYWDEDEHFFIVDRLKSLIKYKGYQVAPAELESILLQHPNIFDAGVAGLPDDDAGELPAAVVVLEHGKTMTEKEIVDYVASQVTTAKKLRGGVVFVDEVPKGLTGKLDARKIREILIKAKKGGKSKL
Focal adhesion kinase 1 (Homo sapiens), sequence (Q05397 whole entry, looked up): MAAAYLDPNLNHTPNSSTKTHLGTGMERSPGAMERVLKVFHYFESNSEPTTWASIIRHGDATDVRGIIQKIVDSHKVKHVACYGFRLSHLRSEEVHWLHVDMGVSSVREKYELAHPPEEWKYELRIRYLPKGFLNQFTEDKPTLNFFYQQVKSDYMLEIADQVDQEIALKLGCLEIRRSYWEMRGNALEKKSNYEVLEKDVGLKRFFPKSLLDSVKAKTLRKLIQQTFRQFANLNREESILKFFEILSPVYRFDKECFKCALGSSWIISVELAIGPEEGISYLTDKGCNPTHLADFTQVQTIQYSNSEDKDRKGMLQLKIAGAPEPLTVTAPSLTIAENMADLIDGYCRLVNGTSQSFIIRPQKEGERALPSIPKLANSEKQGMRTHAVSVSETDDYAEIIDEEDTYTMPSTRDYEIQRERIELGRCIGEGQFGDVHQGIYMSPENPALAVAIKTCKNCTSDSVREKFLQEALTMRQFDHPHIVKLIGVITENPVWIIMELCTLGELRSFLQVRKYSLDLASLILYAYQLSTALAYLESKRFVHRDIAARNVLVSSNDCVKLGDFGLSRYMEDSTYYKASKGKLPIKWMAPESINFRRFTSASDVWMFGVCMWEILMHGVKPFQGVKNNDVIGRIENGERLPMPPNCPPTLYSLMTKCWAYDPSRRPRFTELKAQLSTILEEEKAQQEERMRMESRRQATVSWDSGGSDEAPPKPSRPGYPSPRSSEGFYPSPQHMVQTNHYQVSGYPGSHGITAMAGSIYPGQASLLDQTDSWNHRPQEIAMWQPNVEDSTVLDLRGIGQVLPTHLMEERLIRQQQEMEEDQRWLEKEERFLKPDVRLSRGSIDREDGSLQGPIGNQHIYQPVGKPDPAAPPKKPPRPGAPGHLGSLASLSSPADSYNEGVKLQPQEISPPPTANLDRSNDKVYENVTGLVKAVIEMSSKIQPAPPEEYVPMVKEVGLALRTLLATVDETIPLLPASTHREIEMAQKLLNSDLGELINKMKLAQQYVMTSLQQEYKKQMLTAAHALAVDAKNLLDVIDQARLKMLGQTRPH
Follistatin (Homo sapiens), sequence (P19883 whole entry, looked up): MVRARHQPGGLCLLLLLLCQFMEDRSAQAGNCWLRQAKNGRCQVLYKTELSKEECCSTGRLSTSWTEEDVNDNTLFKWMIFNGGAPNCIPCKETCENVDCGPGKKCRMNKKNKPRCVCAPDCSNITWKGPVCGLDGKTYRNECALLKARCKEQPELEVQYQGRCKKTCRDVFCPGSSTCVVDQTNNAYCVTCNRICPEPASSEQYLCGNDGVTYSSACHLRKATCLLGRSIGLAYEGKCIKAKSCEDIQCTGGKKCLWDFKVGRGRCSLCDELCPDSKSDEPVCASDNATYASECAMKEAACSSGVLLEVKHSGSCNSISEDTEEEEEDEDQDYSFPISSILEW

Regarding `C=CCN1C(=O)[C@@]2(O[C@@H](CCn3cc(CCO)nn3)[C@H]([Si](C)(C)c3ccc(OC)cc3)[C@H]2C)c2cc(N3C(=O)c4cccc5cccc3c45)ccc21`, the composite z-score is 0.681 in [1]; -0.0299 in assay [3]; -0.0703 in [4]; 0.455 in [5]; 0.249 in [6]; 0.15 in assay [7]. For the same compound, the composite z-score amounted to 0.966 in assay [8]; 0.0449 in [9]; 1.09 in assay [10]; 0.29 in assay [11]; 0.511 in [12]; 0.608 in [13]. For the same compound, the composite z-score in assay [14] was 0.807; in assay [15], 0.816; in assay [16], 0.973; in assay [18] it was 0.537; in [19], 1.1. In addition, the composite Z-score in assay [2] was -0.128 (inactive). For the same compound, the values for the z-score in assay [17] and in [20] were -1.38 and -1.96 (inactive), respectively.

`NC(=O)N1C(=O)C2C(C1=O)C1C=C(c3ccc(CO)cc3)C2C(C2CC2)N1Cc1cc2c(cc1Br)OCO2` (stereo not given): the composite z-score in assay [1] is 0.585; in assay [3], -0.0377; in [4] it was -0.0745; in assay [5] it was 0.762; in assay [6], 1.32; in [7], -0.421. Moreover, the composite z-score in assay [8] was 0.61; in assay [9], -0.312; in [10], 0.574; in [11] it was 2.29; in assay [12] it was 0.066; in assay [13], 0.138. Besides, the composite z-score is 0.157 in assay [14]; 0.197 in assay [15]; -0.149 in assay [16]; 0.828 in assay [18]; 0.216 in assay [19]. Also, the composite Z-score in assay [2] is 0.219 (inactive). For the same compound, the z-score in assay [17] is 1.96; in [20], -2.17 (inactive).

Regarding `C=CCC(OC(C)=O)[C@@H]1[C@@H](N(Cc2cccc3ccccc23)C(=O)Cc2ccc(OC)cc2)c2cc(OCCCO)ccc2N1C(=O)Cc1ccc(OC)cc1` (stereo not given in full), the composite z-score in assay [1] was 0.73; in [3] it was -0.0373; in [4], -0.104; in assay [5], 0.207; in assay [6], 0.624; in assay [7], 0.163. The composite z-score in [8] was 0.0025; in assay [9], 0.0487; in assay [10], -0.532; in assay [11], -0.28; in [12], -0.418; in assay [13], -0.238. The composite z-score in assay [14] is 0.849; in assay [15], 0.148; in assay [16], -0.0722; in assay [18] it was -0.392; in assay [19], 0.349. Besides, the composite Z-score in [2] was -0.199 (inactive). Also, the z-score in assay [17] was 0.537; in assay [20], -0.369 (inactive).

For the compound `CC(C)N1C(=O)c2ccccc2[C@@H](C(=O)NCc2ccccc2)[C@@H]1c1ccc(CO)cc1`, the composite z-score was -2.18 in assay [1]; -0.27 in assay [3]; -0.162 in [4]; 0.741 in assay [5]; 1.51 in [6]; 0.409 in assay [7]. Also, the composite z-score in assay [8] is 0.0504; in assay [9], -0.184; in assay [10], -1.07; in assay [11], -1.36; in assay [12], 0.369; in assay [13], 0.427. Moreover, the composite z-score in [14] is -1.22; in assay [15], 0.815; in assay [16], 0.82; in [18] it was -1.28; in assay [19] it was -1.51. Moreover, in assay [2], the composite Z-score is 0.335 (inactive). Also, the z-score was 1.64 in assay [17] and -0.886 (inactive) in assay [20].

On to `COCCCN1C(=O)[C@@]2(Cc3ccccc31)c1ccccc1C(=O)N(Cc1ccccc1Cl)[C@H]2c1ccc(CO)cc1`, for which the composite z-score in [1] is -0.538; in assay [3], -0.126; in [4] it was -0.162; in [5], 0.106; in assay [6], -0.0024; in assay [7], 0.179. Further, the composite z-score is 0.0462 in assay [8]; -0.272 in assay [9]; 0.0915 in assay [10]; -1.15 in [11]; -1.53 in assay [12]; -0.557 in [13]. The composite z-score in assay [14] was -0.358; in [15], -0.45; in [16], -0.0761; in [18], -0.348; in assay [19] it was -1.02. The composite Z-score in [2] was -0.17 (inactive). In addition, the z-score in assay [17] is 0.83; in assay [20], -1.13 (inactive).

As for `CCOC(=O)C[C@H]1[C@H](OC(=O)Cc2ccc3c(c2)OCO3)[C@@H](NC(=O)c2ccc3ccccc3c2)c2cc(OCCCO)ccc2N1C(=O)c1ccc2ccccc2n1`, the composite z-score in [1] was 0.661; in assay [3], 0.0349; in assay [4], -0.0523; in assay [5] it was 0.371; in [6] it was 0.77; in assay [7], 0.562. Besides, the composite z-score in assay [8] is 0.826; in [9], -0.318; in assay [10], 0.356; in [11], 0.0303; in assay [12], 0.731; in [13] it was -0.339. Moreover, the composite z-score in assay [14] is 0.774; in assay [15], 0.197; in assay [16], 0.334; in assay [18], 0.37; in assay [19], 1.06. Moreover, the composite Z-score in assay [2] is -0.102 (inactive). Besides, the values for the z-score in [17] and in [20] were 2.55 and -1.25 (inactive), respectively.
